From PubChem BioAssay (NCATS)
Inconclusive results are not listed. Unmarked numbers belong to inactive results. Activity calls are given as the source filed them. The call rests on the fitted dose curve; in most records, active means well fitted inhibition curve with a large enough effect; inconclusive means small, poorly fitted or top-dose-only effect; inactive means flat fitted curve, though single readings scatter.

The molecules below were run against Calcium and integrin-binding protein 1 (Homo sapiens) (UniProt Q99828) (assay: Primary qHTS for Identification of Calcium Integrin Binding Protein 1 (CIB1) Competitor (AID 1508620; further: top concentration of the series differs between compounds)). Settings: CIB1-GST / FITC-alphaIIb peptide fluorescence polarization; series mostly up to 114 µM; activity change, negative = inhibition: at the top concentration.
Procedure, shortened: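 Fluorescence polarization competition: GST-tagged CIB1 (1 uM final) preincubated with compound 15 min at room temperature, then FITC-labelled alphaIIb peptide (100 nM final) added. After 15 min at room temperature, polarization read at Ex 480/Em 540.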
On the % scale 0 is the no-effect control and ±100 the full control effect.

Sequence of Calcium and integrin-binding protein 1 (Homo sapiens) (Q99828 whole entry, looked up): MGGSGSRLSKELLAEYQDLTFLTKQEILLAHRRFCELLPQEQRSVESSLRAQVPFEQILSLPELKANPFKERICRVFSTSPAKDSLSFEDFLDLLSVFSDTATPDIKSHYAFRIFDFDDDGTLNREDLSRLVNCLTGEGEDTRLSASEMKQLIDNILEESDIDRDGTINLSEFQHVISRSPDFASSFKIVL

In order of falling “activity change, negative = inhibition” value:
1. COc1cccc(C2c3c(ncn(-c4ccc(C(C)(C)C)cc4)c3=N)Oc3ccc4ccccc4c32)c1 (stereo not given)  24.1%
2. O=C(NCCc1nc2ccccc2n1CCOc1ccc(Cl)cc1)C1CCCCC1  16.5%
3. Cc1ccc(OCCn2c(CCNC(=O)c3ccccc3C)nc3ccccc32)cc1  11.2%
4. O=[N+]([O-])c1ccccc1NCc1ccc(O)c2ncccc12  5.31%
5. O=[S+]([O-])(c1ccc2c(c1)OCCO2)N1CCN([S+](=O)([O-])c2c(F)cc(F)cc2Br)CC1  4.34%
6. CC(=O)Nc1cccc(S(=O)(=O)Nc2ccc(C)c(C)c2)c1  4.3%
7. N#Cc1nc(Nc2cc(Cl)cc(Cl)c2)nc(NC2CCCC2)n1  4.14%
8. N#Cc1c(-c2ccc(F)cc2)no[n+]1[O-]  4.13%
9. COc1ccc(C2Nc3ccccc3C(=O)N2Cc2cccc(-c3ccccc3)c2)cc1COc1ccc(NC(C)=O)cc1 (stereo not given)  4.1%
10. CC(C)(C)c1ccc(Nc2nc(C#N)nc(NC3CCCC3)n2)cc1  3.45%
11. O=c1c2ccc([N+](=O)[O-])cc2nc2sc(Nc3ccc4c(c3)CCC4)nn12  3.39%
12. CC(=O)N1CCN(c2nc(-c3ccc(Br)cc3)cs2)CC1  3.15%
13. O=C(Nc1ccc(-c2nc3ccccc3[nH]2)cc1)c1ccc2cc[nH]c2c1  2.35%
14. FC(F)(F)c1ccccc1-c1nc(NCc2ccc(Cl)c(Cl)c2)c2ccccc2n1  1.84%
15. Fc1cccc(CSc2nc3ncc(Br)cc3[nH]2)c1  1.75%
16. O=c1[nH]c2ccc(S(=O)(=O)N3CCN(S(=O)(=O)c4ccc5c(c4)OCCO5)CC3)cc2[nH]c1=O  1.62%
17. CCCCNC(=S)NCCCc1cnc[nH]1  1.6%
18. Cc1cc2c(s1)c1cnn(Cc3ccc4ccccc4c3)c(=O)c1n2C  1.5%
19. Cc1cccc(-n2cnc3cc(C(=O)N4CCC(N5CCOCC5)CC4)ccc32)c1  1.48%
20. CCOc1ccc(CCNC(=O)c2ccc(C3(C(F)(F)F)N=N3)cc2)cc1OCC  1.3%
21. CCCc1nnc(-c2cnn(C)c2N)n1CCCn1ccnc1  1.17%
22. COc1ccc(OC2=NS(=O)(=O)c3ccccc32)cc1  1.06%
23. FC(F)(F)c1ccccc1-c1nc(NCc2ccc(-c3ccc4c(c3)OCO4)cc2)c2ccccc2n1  0.658%
24. O=S(=O)(NC1CCN(S(=O)(=O)c2ccc3c(c2)OCCO3)CC1)c1c(F)cccc1F  0.641%
25. O=C(OCC#CCSc1nnc(-c2ccco2)o1)c1ccc(F)cc1  0.273%
26. Cc1cccc(-n2cnc3cc(C(=O)N4CCC(C(F)(F)F)CC4)ccc32)c1  0.0136%
27. CC1=C(C(=O)Nc2ccccc2)C(c2ccccc2Br)N=C(Nc2nc3ccccc3o2)N1 (stereo not given)  -0.072%
28. Cc1cnc(N2CCC(C(N)=O)CC2)nc1-c1cccc(N(C)C)c1  -1.73%
29. Cc1cc2c(s1)c(C#N)c(C(=O)NCc1ccccc1F)n2C  -1.97%
30. Cc1cccc(C2N=C(Nc3nc4ccccc4o3)NC3=C2C(=O)CCC3)c1 (stereo not given)  -3.54%
31. O=[S+]([O-])(Nc1ccccc1)c1ccc(NCc2cccc(C(F)(F)F)c2F)cc1  -3.91%
32. COc1ccc(OC)c(-c2nnc3n2N=C(c2ccc(OC)c(OCC4CC4)c2)CS3)c1  -6.74%
33. N#Cc1ccc(-c2ccc(CNc3ccc(N4CCOCC4)cc3)o2)cc1  -7.24%
34. CN1C(=O)CCc2cc(S(=O)(=O)Nc3ccc(Cl)c(Cl)c3)ccc21  -9.97%
35. COc1ccc(CC(=O)Nc2ccc(S(=O)(=O)Nc3cc(C)on3)cc2)cc1OC  -10.3%
36. N#Cc1nc(Nc2cc(F)cc(F)c2)nc(Nc2cc(F)cc(F)c2)n1  -10.3%
37. COc1ccc(CNc2ccc(S(=O)(=O)Nc3nccs3)cc2)c(O)c1  -12.5%
38. CCc1c(C)nc2cc(-c3ccc(OC)c(OC)c3)nn2c1N1CCCC1  -16.8%
39. Cc1cc(C)nc(NC(=S)N2CCN(c3cccc([N+](=O)[O-])c3)CC2)c1  -21.9%

In the case of `c1ccc(OCc2nnc3n2N=C(c2ccccc2)CS3)cc1`, the Potency is reported as “inactive”.
